According to the supplement of paper PMC10498489:
Screen size: about 2,300 compounds; about 330 (14%) showed activity. Not all results are given here. Unmarked numbers belong to inactive results.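 The calls were made as follows: active = median modified Z-score above 1.96; inactive = 1.96 or below.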

The molecules below were run on HepG2 Srxn1-GFP reporter cells (+30 nM CDDO-Me) (assay: Srxn1-GFP intensity median modified Z-score relative to plate median; higher = stronger NRF2 / oxidative stress reporter activation, active = hit call of the paper). Details: 10 µM; exposure time: 24h.
How it was run: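 Compound at 10 μM was applied with an NRF2 activator at 30 nM to HepG2 Srxn1-GFP BAC reporter cells for 24 h, in DMSO at no more than 0.1%, using three replicate 96-well plates seeded at 20,000 cells per well. Fixed, Hoechst-stained cells were imaged confocally and cytoplasmic GFP was scored for each cell, with images under 100 cells left out. The figure reported is the replicate median of the per-plate modified Z-score of GFP intensity. Scaling relied on 1.4826 × median absolute deviation.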

Structure (SMILES)	Srxn1-GFP intensity median modified Z-score
CN(C)C1C(=O)C(C(N)=O)C(=O)[C@@]2(O)C(=O)C3C(=O)c4c(O)cccc4[C@@](C)(O)[C@H]3[C@H](O)[C@@H]12 (stereo partly drawn) [euspeclibcmpd225]	-0.444
CC(=O)O[C@@H]1CC[C@]2(C)C3CC[C@]4(C)C(=O)CCC4C3CC[C@H]2C1 (stereo partly drawn) [euspeclibcmpd1810]	0.269
Cc1nc(=O)c(C[n+]2csc(CCO)c2C)c[nH]1 [euspeclibcmpd1800]	0.155
CCCCCC1C(=O)O[C@H](C)C(NC(=O)c2cccc(NC=O)c2O)C(=O)O[C@@H](C)[C@@H]1OC(=O)CC(C)C (stereo partly drawn) [euspeclibcmpd1446]	39.4 (active)
C[C@]12C=CC(=O)CC1=CCC1C2CC[C@]2(C)C(=O)CCC12 (stereo partly drawn) [euspeclibcmpd1581]	-0.0301
N#CC(=Cc1ccc(O)cc1)C(=O)O [euspeclibcmpd1768]	-0.146
CC[C@H](c1cccc(O)c1)[C@@H](C)CN(C)C [euspeclibcmpd2238]	-0.41
O=C1C(Cl)=C(Cl)C(=O)C(Cl)=C1Cl [euspeclibcmpd1739]	25.8 (active)
C=CCN=C=S [euspeclibcmpd920]	0.0414
Cc1ccc(/N=C/N(C)/C=N/c2ccc(C)cc2C)c(C)c1 [euspeclibcmpd739]	0.115
CC1=C2CCC3C(CC[C@]4(C)C(=O)CCC34)[C@@]2(C)CCC1=O (stereo partly drawn) [euspeclibcmpd1163]	-0.15
CN[C@@H]1[C@@H](O)C(OC2[C@@H](N)C[C@@H](N)[C@H](O[C@H]3O[C@H](C(C)O)[C@@H](O)[C@H](O)[C@H]3N)[C@H]2O)OC[C@]1(C)O (stereo partly drawn) [euspeclibcmpd1437]	-0.354
COc1cc([C@@H]2c3cc4c(cc3[C@H](O)[C@H]3COC(=O)C23)OCO4)cc(OC)c1OC (stereo partly drawn) [euspeclibcmpd2060]	27.1 (active)
CN1CCc2cc3c(cc2C1O)OCO3 (stereo not drawn) [euspeclibcmpd1021]	0.455
COc1cc([C@@H]2c3cc4c(cc3[C@H](O)[C@H]3COC(=O)C23)OCO4)cc(OC)c1OC (stereo partly drawn) [euspeclibcmpd2203]	11.5 (active)
COc1ccc2c(c1OC)C(=O)O[C@@H]2[C@H]1c2cc3c(cc2CCN1C)OCO3 [euspeclibcmpd2270]	0.619
COc1cc([C@@H]2c3cc4c(cc3[C@H](OC(C)=O)[C@H]3COC(=O)C23)OCO4)cc(OC)c1OC (stereo partly drawn) [euspeclibcmpd2106]	13.1 (active)
NCc1cccnc1 [euspeclibcmpd1239]	-0.224
CC(C)[N+](C)(CCC(C(N)=O)(c1ccccc1)c1ccccc1)C(C)C [euspeclibcmpd164]	0.396
CC(C)c1cccc(C(C)C)c1O [euspeclibcmpd699]	-0.02
C[C@]12CCC(=O)CC1=CC=C1C2CC[C@@]2(C)C1CC[C@@]2(O)CCC(=O)O (stereo partly drawn) [euspeclibcmpd2339]	-0.283
CCC(C(=O)[C@H](C)[C@@H](O)[C@H](C)[C@@H]1O[C@@H]([C@@H](CC)C(=O)O)CC[C@@H]1C)[C@H]1OC2(C=C[C@@H](O)[C@]3(CC[C@@](C)([C@H]4CC[C@](O)(CC)[C@H](C)O4)O3)O2)[C@H](C)C[C@@H]1C (stereo partly drawn) [euspeclibcmpd2084]	6.06 (active)

Structure (SMILES)	Srxn1-GFP intensity median modified Z-score
CC(C)(C)NCC(O)c1cc(Cl)c(N)c(Cl)c1 (stereo not drawn) [euspeclibcmpd1154]	-0.331
CCC(N)C(O)c1ccc(O)c(O)c1 (stereo not drawn) [euspeclibcmpd646]	-0.33
CN1CC(CNC(=O)OCc2ccccc2)C[C@H]2c3cccc4c3c(cn4C)CC21 (stereo partly drawn) [euspeclibcmpd1151]	-0.466
COc1cc2c(c(OC)c1OC)-c1ccc(OC)c(=O)cc1[C@@H](NC(C)=O)CC2 [euspeclibcmpd73]	13.3 (active)
COc1cc2c(c(OC)c1OC)-c1ccc(=O)c(O)cc1C(NC(C)=O)CC2 (stereo not drawn) [euspeclibcmpd2248]	-0.142
CNC(=O)Oc1ccc2c(c1)[C@]1(C)CCN(C)[C@@H]1N2C [euspeclibcmpd611]	0.455
C[C@H]1C[C@@H](O)[C@]2(O)[C@@]13CC(=O)OC[C@@]2(C)[C@](C)(O)C(=O)C3 [euspeclibcmpd1475]	0.639
COc1ccc(CN2CCNCC2)c(OC)c1OC [euspeclibcmpd1198]	0.677
CCOC(=O)c1cncn1[C@H](C)c1ccccc1 [euspeclibcmpd826]	-0.145
O=C(O)C1[O][Sb]2[O]C(=O)C([O]2)C(C(=O)O)[O][Sb]2[O]C(=O)C1[O]2 (stereo not drawn) [euspeclibcmpd2437]	3.34 (active)
CC(=O)OC1CN2CCC1CC2 (stereo not drawn) [euspeclibcmpd385]	-0.0983
O=[N+]([O-])C(Br)(CO)CO [euspeclibcmpd2257]	6.25 (active)
COc1ccc(C(=O)O)cc1OC [euspeclibcmpd2003]	-0.455
C[C@]12CC[C@H](O)CC1=CCC1C2CC[C@]2(C)C(=O)CC[C@@H]12 (stereo partly drawn) [euspeclibcmpd1201]	-0.236
OCC(O)[C@H]1O[C@@H]2O[C@H](C(Cl)(Cl)Cl)O[C@@H]2[C@H]1O (stereo partly drawn) [euspeclibcmpd1184]	0.0668
O=C(NC(=O)c1c(F)cccc1F)Nc1cc(Cl)c(OC(F)(F)C(F)C(F)(F)F)cc1Cl (stereo not drawn) [euspeclibcmpd1213]	13.1 (active)
CCC1(CC)C(=O)NC(=S)NC1=O	1.23
CC1=CC(=O)c2c(O)cccc2C1=O [euspeclibcmpd1444]	67.7 (active)
O=C1C=CC(=O)c2c(O)cccc21 [euspeclibcmpd1492]	0.761
CC1(C)C2CC(=O)[C@]3(C)C(CC[C@@]4(C)[C@H](c5ccoc5)OC(=O)C5O[C@]543)[C@@]2(C)C(=O)C[C@H]1O (stereo partly drawn) [euspeclibcmpd1592]	-0.255
N#Cc1[nH]n(-c2c(Cl)cc(C(F)(F)F)cc2Cl)c(=N)c1[S+]([O-])C(F)(F)F (stereo not drawn) [euspeclibcmpd821]	-0.323
